Data reported in the supplement of paper PMC13380429.

Key:
[1] = tested on: Vero E6 infected with SARS-CoV-2; experiment: morphology score (similarity to uninfected cells); higher = more like uninfected cells; conditions: 24 h
[2] = tested on: Vero E6 infected with SARS-CoV-2; experiment: SARS-CoV-2 infection rate relative to infected DMSO; higher = more infection, active = 60 or less; conditions: 24 h

Row | Structure (SMILES) | morphology score [1] | SARS-CoV-2 infection rate [2]
1 | NC1CCN(c2cccc(Cl)n2)CC1 (10 µM) | -0.122 | 108% (inactive)
2 | O=C/C=C/c1ccccc1 [cinnamaldehyde] (10 µM) | -0.0291 | 104% (inactive)
3 | O=c1c(O)c(-c2ccc(O)cc2O)oc2cc(O)cc(O)c12 [morin] (10 µM) | 0.0742 | 108% (inactive)
4 | CC(C)(COP(=O)(O)OP(=O)(O)OC[C@H]1O[C@@H](n2cnc3c(N)ncnc32)[C@H](O)[C@@H]1OP(=O)(O)O)[C@@H](O)C(=O)NCCC(=O)NCCS [coenzyme-A] (10 µM) | 0.0234 | 102% (inactive)
5 | Cc1c(Cl)cccc1S(=O)(=O)Nc1nc(NCCc2ccccc2)nc2c1CN(Cc1ccccc1)CC2 (10 µM) | 0.104 | 94.5% (inactive)
6 | O=C(O)c1ccc2c(c1)nc(Nc1cccc(Cl)c1)c1ccncc12 (10 µM) | 0.237 | 103% (inactive)
7 | COc1cc2c(NC3CCN(CC4CCCCC4)CC3)nc(N3CCCN(C(C)C)CC3)nc2cc1OCCCN1CCCCC1 (0.833333 µM) | 0.165 | 92% (inactive)
8 | Nc1n[nH]c2nc3ccccc3nc12 [CDK1-5-inhibitor] (10 µM) | -0.113 | 112% (inactive)
9 | NC(N)=Nc1nc(CSCC/C(N)=N/S(N)(=O)=O)cs1 [famotidine] (10 µM) | -0.0119 | 106% (inactive)
10 | CCCCNC(=O)NS(=O)(=O)c1ccc(C)cc1 [tolbutamide] (10 µM) | 0.121 | 96.5% (inactive)
11 | CCCCCC(C)N (configuration not stated) [tuaminoheptane] (10 µM) | -0.092 | 109% (inactive)
